HCV inhibitor: blocks hepatitis C virus | AID 651820 | Potency, µM (doses to about 41.8 µM), for the others: top-dose activity change, negative = inhibition, actives largely listed as inhibitors | Huh7.5.1 HCVcc-Cre infection, luciferase reporter, 44 h | 340,000 compounds, 3.4% hits; active = well fitted inhibition curve with a large enough effect; inconclusive = small, poorly fitted or top-dose-only effect, or another doubt; inactive = no such curve, though single readings can be large or run the other way; also: potency is read from the fitted curve at half-maximal effect
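Cells (1,000/well) were plated 4 h before compound, then infected with HCVcc-Cre virus (~0.5 moi). After 44 h further culture, infection was read as luciferase luminescence following a 15 min substrate incubation at room temperature.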
MARV entry inh: blocks Marburg virus binding to or entry into cells; Marburg virus pseudotyped entry inhibition, cell reporter; Potency, µM (series often up to 37.8 µM), for the others: at the top dose activity change, negative = inhibition, hits mostly inhibitors; 300,000 compounds, 1.8% hits; AID 540276; calls by dose curve; tested in HEK293 cells; also: potency is read from the fitted curve at half-maximal effect
VACV mCherry inh: vaccinia inhibition (mCherry reporter); 310,000 compounds, 0.63% hits; Potency, µM (top dose mostly 36.5 µM), for inactives: at the highest dose activity change, negative = inhibition, hits mostly inhibitors; Vaccinia virus mCherry reporter infection, fluorescence; calls by dose curve; tested in A549 cells; also: potency is read from the fitted curve at half-maximal effect; nearly all actives have a fitted effect of over 35% in size
HCMV antiviral: inhibitors of human cytomegalovirus | HFF cells, HCMV-luciferase reporter, 72 h; active compounds read low | activity change, negative = inhibition, % at 57.5 µM | 410,000 compounds, 4.5% hits; in the data active = activity change below about -60%; inconclusive = no clear call, values can overlap the other calls; inactive = above about -39%
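Compounds were evaluated in HFFs infected with an HCMV luciferase reporter virus (MOI 1 PFU/cell). Luciferase in lysates collected 72 h post infection served as the replication measure.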
Lassa entry inh: inhibitors of Lassa virus binding or cell entry; AID 540256; 300,000 compounds, 1.2% hits; Potency, µM (series often up to 37.9 µM), without a hit: at the top dose activity change, negative = inhibition, hits mostly inhibitors; Lassa virus pseudotype entry inhibition, cell reporter; calls by dose curve; tested in HEK293 cells; also: potency is read from the fitted curve at half-maximal effect; nearly all actives have a fitted effect of over 50% in size
VACV Venus inh: inhibitors of vaccinia virus (Venus reporter) | Vaccinia virus Venus reporter expression, fluorescence | Potency, µM (highest dose often 36.5 µM), without a hit: at the highest dose activity change, negative = inhibition, hits mostly inhibitors | 330,000 compounds, 0.46% hits | AID 720580; calls by dose curve; tested in A549 cells; also: potency is read from the fitted curve at half-maximal effect; nearly all actives have a fitted effect of over 30% in size
* marks the source's active call; other numbers are inactive results; i = inactive; u = inconclusive; x = not tested or not shown; ! = a repeat was not active; [ ] = dose if it differs, or a comment. The list is not random: actives were taken first. Their share in the collection is about 7.8%. % is scaled to controls: 0 for no effect and ±100 for the full control effect.

SMILES	HCV inhibitor	MARV entry inh	VACV mCherry inh	HCMV antiviral	Lassa entry inh	VACV Venus inh
CN(C)C(CNC(=O)c1ccc(C(=O)c2ccccc2)cc1)c1ccccc1 (stereo not drawn)	2.7%	u	i	7.4	-27.4%[46.1 µM]	-2.6%
Cn1cc(S(=O)(=O)N2CCCCCC2)cc1C(=O)NCc1ccc(F)cc1	x	x	-6.4%	7.8	10.5%[46.1 µM]	-6.3%
CCC(C)(C)n1nnnc1CN(Cc1ccco1)Cc1cc2cc3c(cc2[nH]c1=O)OCO3	15.0%	u	-13.9%	x	-29.6%	-5.0%
Nc1nc2n(n1)[C@@H](c1cccs1)C[C@H](c1ccc(F)cc1)N2	x	-0.6%	x	x	x	x
COc1cc(C(=O)N2CCc3c([nH]c4ccccc34)C2c2ccc(F)cc2)cc(OC)c1OC (stereo not drawn)	x	x	-16.5%	28.6	8.91µM*	-6.8%
O=c1c2cn[nH]c2nc(SCc2ccccc2F)n1-c1ccc(Br)cc1	u	u	-8.9%	-71.3*	u	-1.8%
CCC(C)Nc1nc(-c2ccccn2)nc2ccccc12 (stereo not drawn)	u	x	x	-99.0*	x	x
C=CCC[C@@H](Cc1ccc(F)cc1)C(=O)OC[C@@H](Cc1c[nH]c2ccccc12)NC(=O)[C@@H](CC=C)CC(=O)N(CCO)Cc1ccccc1	u	x	-23.0%	-16.8	x	u
COc1ccc(Nc2nc3ccccc3c3nnc(C)n23)cc1Cl	x	10.1%[46.1 µM]	-14.3%	-15.8	-15.6%[46.1 µM]	-6.4%
COc1ccc(Nc2nc(-c3ccccc3)c3cc(Br)ccc3n2)cc1	x	x	-12.9%	-61.2*	-23.3%[46.1 µM]	-11.6%
Cc1cccc(N(CC(=O)NC(C)c2ccccc2)S(=O)(=O)c2ccccc2)c1C (stereo not drawn)	x	u	-27.6%	-19.7	u	-23.8%
O=C(NCc1nnc2n1CCN(Cc1cccc(C(F)(F)F)c1)CC2)c1ccncc1	x	x	-10.1%	x	x	-7.1%
Cc1ccccc1NC(=S)c1ccc2ccccc2n1	u	x	x	-62.8*	x	x
Cc1ccc(Cn2nnc3c(=O)[nH]c(C4CCN(S(=O)(=O)Cc5ccccc5)CC4)nc32)cc1	u	u	u	27.3	11.2µM*	u
CCOC(=O)C1(CCOc2ccccc2)CCN(Cc2cccc(-n3cccn3)c2)CC1	12.6µM*	u	x	-39.1	u	x
Cc1ccc(-c2nnn(CC(=O)N(CC(=O)NC(C)C)c3cnc4ccccc4c3)n2)o1	-2.8%	-3.3%	u	1.5	15.4%	-12.7%
COc1ccccc1C(=O)OCc1cc(=O)n2nc(C3CCCCC3)sc2n1	x	x	-11.9%	25.1	u	-5.5%
O=C(N/N=C/c1ccc(O)cc1O)c1ccncc1	u	x	x	12.4	x	x
CCN(CC(=O)Nc1ccc(NC(C)=O)cc1)C(=O)Cc1ccc(Cl)c(Cl)c1	u	0.7%[46.1 µM]	-6.0%	-64.3*	x	-1.1%
NS(=O)(=O)c1ccc(CCNC(=O)c2cc(-c3cccs3)nc3ccccc23)cc1	u	7.94µM*	i	-39.0	u	-17.8%
Cc1ccnn1CC(=O)N1CCOc2c(cc(-c3ncc(C(F)(F)F)cc3Cl)cc2OCC2CCCO2)C1 (stereo not drawn)	x	x	-6.7%	x	x	-4.0%
Cc1cc(C)c(S(=O)(=O)NCCc2csc3nc(-c4ccc(Cl)cc4)nn23)c(C)c1	x	x	-27.2%	-66.3*	-1.2%[46.1 µM]	-29.0%
Cc1ccc(C(=O)Nc2nccc(-c3cccs3)n2)cc1	1.2%	18.7%	x	-5.7	-1.2%	x
COc1ccc(/C=N/n2cnnc2SCc2ccccc2)cc1	-6.6%	-17.2%[46.1 µM]	x	6.6	u	-13.6%
CCOc1ccc(Nc2ncnc3ccc([N+](=O)[O-])cc23)cc1	u	-13.3%[46.1 µM]	-21.3%	-68.9*	1.6%	-25.0%
SMILES	HCV inhibitor	MARV entry inh	VACV mCherry inh	HCMV antiviral	Lassa entry inh	VACV Venus inh
COc1ccc(CCNC(=O)c2cnn(-c3nccc(-c4cccs4)n3)c2C)cc1OC	x	x	-12.8%	x	x	u
CC1CCCCN1CCNC(=O)c1ccc2c(=O)n(CCc3ccccc3)c(=O)[nH]c2c1 (stereo not drawn)	11.2µM*	u	-14.3%	32.9	u	-10.6%
COc1cccc(CN2CCC(N(CCc3ccccc3)Cc3ccccc3)CC2)c1OC	11.2µM*	7.94µM*	u	-64.3*	u	u
COc1ccc(-c2nc(-c3ccc(NC(=O)c4ccc(Br)o4)cc3)no2)cc1OC	u	u	x	-12.0	-27.8%	31.6µM*
COc1c(Cl)cc(Cl)cc1/C=C/C(=O)c1ccc(NC(=O)c2cccs2)cc1	14.1µM*	11.2µM*	11.2µM*	-99.0*	u	10µM*
C[N+]12CCC(CC1)[C@H](OC(=O)C(O)(c1ccccc1)c1ccccc1)C2	x	14.2%	x	x	x	x
COc1ccc(CCNC(=O)CSc2nnnn2-c2cccc(C(C)=O)c2)cc1OC	x	11.8%[46.1 µM]	-4.6%	-3.2	7.9%[46.1 µM]	3.2%
COc1cc(C(=O)Nc2ccc(S(=O)(=O)NC(C)(C)C)cc2)cc(OC)c1OC	12.6µM*	-0.2%	x	62.2	-0.6%	x
COc1ccc(CNCCC(c2ccc(C)cc2)c2ccco2)cc1 (stereo not drawn)	x	28.2µM*	-20.0%	-77.9*	-19.9%[46.1 µM]	-19.9%
COc1ccccc1OCCC(=O)O	0.2%	0.8%[46.1 µM]	i	-90.8*	25.4%[46.1 µM]	10.0%
CN(c1ccccc1)S(=O)(=O)c1cccc(NC(=O)Cn2cnc3ccccc3c2=O)c1	2.82µM*	-15.7%	x	-20.5	u	u
CCC(=O)N1CCc2cc(Br)cc(S(=O)(=O)CCC(=O)NCC3CCCO3)c21 (stereo not drawn)	-1.0%	u	-14.8%	-109.4*	3.9%	-1.9%
COc1ccc(OC)c(CN2CCC(Cc3ccccc3)CC2)c1	-25.4%	x	x	-7.6	x	x
CCCCCCCc1cc2ccccc2c2c(C(=O)OC)c(C(=O)OC)c(C(=O)OC)n12	x	18.3%[14.2 µM]	x	x	u	x

Bioassay records deposited in PubChem BioAssay by National Center for Advancing Translational Sciences (NCATS).
